# Experimental data taken from the supplement of paper PMC6555819.
# Tested on: VDR:RXRa (NR concentration 270 nM, RXRa partner concentration 90 nM)
# Experiment: PBM binding z-score (relative to random genomic background probes); higher = stronger binding; sequences stand for … in GC…GCGATTGACAGCGTAGAATGAAGG
# Procedure: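 Protein-binding microarray (Agilent 4x180K custom design, double-stranded 60-nt probes: 5' GC cap, 34-nt variable region, 24-nt constant primer region; full probe sequence given). Purified or IVT nuclear receptor:RXRα heterodimers (3:1 NR:RXRα, mostly 270:90 nM) or homodimers were incubated for 1 h in PBS with 2% milk and no ligand, then detected with Alexa488 antibodies. Fluorescence from o1-orientation probes (~5 replicates averaged) was converted to z-scores against 500 random hg19 background probes. Variable regions are seed direct-repeat (DR0–DR5) sites, all their single-nucleotide variants and half-site ablations.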
row,Sequence,PBM binding z-score
1,TCGTGTAGGTTAGTCGGGGCATTCAGCCAACATA,2.72
2,TATGCAGGGTCAAAGGCCAGAGTACGAATGTCGA,4.61
3,ACTAGCAGGCCAAGGGTCACTCCAGATTAGTCCG,2.32
4,CGTCCAAGGACAGAGAGGTCAGTGAATGCCGAGT,3.03
5,CTCGAAAGGTCGATTGAGGTGAGTATACGGATAA,3.76
6,CCTGACGGGTCAAGGTTATAGCACGGGTGGTACG,2.74
7,CCTACTGGGCCAAGAAAGGTCATTGATTCAGTGA,3.68
8,TGAATGAGGTTATAAGTTCAGGGAACGTTGCAAA,3.67
9,ATCTCCAGGTAACCAAGTTCAGTGAATGCCGAAC,4.4
10,CAGCCTAGGTCAGGGCCTGTATAGGAGGAACGTT,-0.0829
11,ATCTCGAGGTAAGACTCAGTTCAGTGAAGAACGC,0.704
12,CAAACTATGTCACAGAGGTCAAAGTCCGTGCGTA,6.63
13,GCTTGCAGATCAAGGTTAAGAAAGACTAAGCTAA,-0.0251
14,ACTAGCAGGCCAAGGGGCACTCAAGATTAGTCCG,-0.375
15,TCTAGTTGGTCAAGGGTCACACACTCGAAATGCG,4.32
16,CTACCAAGGTAAACAAGGTCGTTGATTACTATTC,4.73
17,ACTATTAGTTAACTTAGGGCAACCGATACGACGC,0.299
18,ATCTCTAGTTAAAAGTTCAGTGAATCCCGAGGAT,1.29
19,AGAATGAGGATATTAAGATCAGGGAATTGCGGTC,-0.178
20,TAGCCTAGGCCATTCAGGGGCCAGTATAGAAAGC,-0.423

row,Sequence,PBM binding z-score
1,TCAAGTAGGTTAGGGGCATTCAGAATGGCGTCGA,1.05
2,CCTAGCTGGTCAGGAGGTCACACACCGGATATGA,3.73
3,CCGAGTAGCTTATGGGGCATTCAGGCAACGGTGA,-0.651
4,CCGACTCGGGCAAGGTTACCATAACGCACAGCCA,-0.103
5,CCTCAGAGGACAGAAGGTCAGAGCTGTCCGCTTT,1.07
6,TCTTGTAGATCAACAGGAGGTTAAGAAGGATCGA,0.575
7,CGTCAAAGTTCAAGGTAACCTAACAGAAAGCAGC,3.96
8,CCTTACGGGTCACTGACGGGTTATAGCATTTGGA,3.7
9,TCTCGGAGGACACGAAAGGTCAGACCTCGACATC,3.52
10,TCTATTAGTTGATTTGGGCAACCGAAACAGCGGA,0.688
11,CCTGCTAGGTGAATGGTCAGCTAAAGCAGCTCGC,-0.699
12,TCTGCTAGGTCAGTTGGTCAGCTTACGAGCTGCC,0.0848
13,CCTAGCAGGACAGGGTCACTCAAGCATTTCGCTT,2.9
14,GCTTACGGGTCAAAGGTGATAGCATGAATAGAAT,4.42
15,ATATGTAGGTTAGCTGGGGTCATTCAAACTAGGC,6.37
16,TCTCGGAGGACACGAAAGGTCAGAGGTCGACATC,4.52
17,CCTACTGGGCCATTCAGCGGTCATTGATCATATG,-0.109
18,TCTGCTAGGTCACCGATGGTCAGCTAATCTGCTA,2.17
19,ATATCTAGGTTACATCCGGGTCATTCAGGCTATG,4.23
20,GCGACTGGGGCATCAGCAGATTACCATAACTTAA,-0.562
